High-throughput results from PubChem.
Only some compounds are listed: those with a hit (about 1.7% of all), similar ones and a draw of the others.
SSB-PriA inh = inhibitors of Klebsiella pneumoniae PriA binding to SSB C-terminal tail, primary screen, biochemical, AlphaScreen. AlphaScreen SSBct-PriA binding, biotinylated peptide. inhibition, % at 33 µM. 0.6% of 430,000 active. AID 1272365, 2023; in the data active = inhibition mostly above about 37%, no sharp cut-off; inactive = mostly below about 20%;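 note: plate controls were negative control peptide for no effect and reference peptide for full effect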
PrP UTR inh = inhibition of PrP 5' UTR reporter expression. cell-based PrP 5' UTR mRNA reporter, plate reader. inhibition, % (test concentration not listed). 0.35% of 340,000 active. AID 488862, 2010; in the data active = inhibition above about 52%; note: 0 = median of the neutral control wells
PfHsp40 rescue = rescue of yeast from PfHsp40 toxicity, primary screen, S. cerevisiae, ATP luminescence. S. cerevisiae expressing PfHsp40, growth rescue. growth rescue, % at 12.5 µM. 0.68% of 340,000 active. AID 504582, 2011; in the data active = growth rescue above about 28%, passing the limit was not always enough;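 note: yeast W303a lacking pdr1 and pdr3 grown in galactose medium; growth measured after three days at 30 °C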
Yp Topo-I inh = Yersinia pestis topoisomerase I inhibitors, primary screen, biochemical, cleavage product accumulation, plate reader, single point; DNA topoisomerase I (Yersinia pestis CO92); 0.064% of 360,000 active; activity, % at 10 µM; Y. pestis Topo-I cleavage product accumulation; in the data active = activity above about 50%, passing the limit was not always enough
BJeLR viability = MLPCN primary cell-based screen for lethality selective to Ras in HRASV12 cells. BJeLR (HRASV12) viability, CellTiter-Glo ATP luminescence, 48 h. inhibition, % (test concentration not listed). 0.17% of 300,000 active; in the data active = inhibition above about 50%
PrPC TRFRET = inhibitors of human cell surface prion protein PrPC, primary screen, cell-based, TR-FRET; Major prion protein (Homo sapiens), P04156; TR-FRET read-out; inhibition, % at 13.8 µM; 0.43% of 370,000 active; in the data active = inhibition above about 24%; note: 0% = median of the test wells and 100% = reference compound wells
PrP 5UTR single = prion 5' UTR mRNA inhibition, cherry-pick retest; 48% of 1,100 active; inhibition, % at 2.5 µM; AID 504592, 2011; shares compounds with PrP UTR inh; cell-based prion protein 5' UTR reporter, plate reader; in the data active = inhibition above about 54%
PrPC confirm = confirmation of inhibitors of cell surface human prion protein, confirmation, cell-based, TR-FRET; cell surface PrPC level; inhibition, % at 13.8 µM; 65% of 1,500 active; AID 743200, 2013; shares compounds with PrPC TRFRET; in the data active = inhibition above about 25%
LD9 tox = cytotoxicity in LD9 cells, cytotoxicity control for cell surface PrPc inhibitor project, cell-based, luminescence, high throughput | shares compounds with PrPC TRFRET | luminescence viability | inhibition, % at 13.8 µM | 29% of 1,500 active; in the data active = inhibition above about 9.5%
* = called active by the depositor; / = no result shown.

SMILES	SSB-PriA inh	PrP UTR inh	PfHsp40 rescue	Yp Topo-I inh	BJeLR viability	PrPC TRFRET	PrP 5UTR single	PrPC confirm	LD9 tox
CC1CC(C)(O)CC(C(O)CC2CC(=O)NC(=O)C2)C1=O (stereo not given)	-7.0	63.9*	19.6	7.1	/	82.6*	61.4*	97.2*	36.3*
Cc1ccc2nc(NC(=O)c3ccccn3)sc2c1	-13.1	88.7*	-0.3	2.4	21.6	25.2*	86.2*	61.0*	77.0*
Nc1ncnc2c(C3OC(CO)C(O)C3O)c[nH]c12 (stereo not given)	-13.7	95.1*	-1.2	-2.9	/	56.7*	97.3*	61.3*	91.2*
COc1ccccc1OCC(=O)Nc1nc2ccc3nc(C)sc3c2s1	-8.0	/	/	/	/	/	/	/	/
Cc1ccc(C(C)C)c(OCc2ccc(C(=O)N/N=C/c3cccc(O)c3O)cc2)c1	/	61.9*	0.1	2.8	74.1*	42.7*	65.5*	28.6*	19.5*
CCCc1cc(NCCCn2ccnc2)n2nc3nc(C)cc(C)c3c2n1	-3.0	/	/	/	/	/	/	/	/
Cc1cc(OC2CCN(S(=O)(=O)c3ccc4c(c3)CCCC4)CC2)cc(=O)n1C	-8.0	/	/	/	/	/	/	/	/
C=CCOc1ccc(C2NC(=S)NC(c3ccccc3)=C2C(C)=O)cc1OC (stereo not given)	-4.4	-22.9	0.0	4.9	1.9	51.5*	/	45.2*	-1.9
O=C(Cc1c(F)cccc1Cl)NCC(O)(c1cccs1)C1CC1 (stereo not given)	-26.0	/	/	/	/	/	/	/	/
CC(=O)O[C@H]1C(=O)[C@]2(C)[C@H]([C@H](OC(=O)c3ccccc3)[C@]3(O)C[C@H](OC(=O)[C@H](O)[C@@H](NC(=O)c4ccccc4)c4ccccc4)C(C)=C1C3(C)C)[C@]1(OC(C)=O)CO[C@@H]1C[C@@H]2O	0.1	53.0*	5.2	31.1	29.3	27.9*	88.9*	24.8*	3.8
CCc1ccc2nc(N(Cc3cccnc3)C(=O)CN3C(=O)CCC3=O)sc2c1	-14.0	/	/	/	/	/	/	/	/
CCCC(CCC)C(=O)Nc1ccc(-c2cn3nc(OC)ccc3n2)cc1	-14.0	/	/	/	/	/	/	/	/
CC1CC(C)CN(C(=O)c2ccc(CNS(=O)(=O)c3ccc(C(C)(C)C)cc3)cc2)C1 (stereo not given)	-32.0	/	/	/	/	/	/	/	/
CN(CC(=O)Nc1cccc(S(=O)(=O)N2CCOCC2)c1)CC(=O)Nc1ccc(Cl)c(C(F)(F)F)c1	2.4	-34.2	0.1	2.7	1.3	24.6*	/	22.2	3.0
O=C(CSc1nnc(-c2ccccn2)n1Cc1ccco1)Nc1ccccc1F	37.7	/	/	/	/	/	/	/	/
NC(=O)c1ccccc1NC(=O)c1cc(=O)c(OCc2ccc(F)cc2)co1	-13.0	/	/	/	/	/	/	/	/
O=C(CSc1ncnc2ccccc12)Nc1cccc(S(=O)(=O)N2CCCC2)c1	1.1	85.1*	0.0	2.3	-4.4	70.4*	-11.0	73.3*	-6.8
COc1cc2sc3cc(NCc4ccc5c(c4)OCO5)ccc3c(=O)c2cc1OC	-10.6	-17.1	0.6	37.0	/	39.1*	/	67.0*	3.0
CN1CCc2c(sc(NC(=O)c3ccc([N+](=O)[O-])o3)c2C(N)=O)C1	9.8	91.1*	-0.4	-6.7	0.0	44.4*	96.7*	42.4*	60.8*
N#Cc1cn(C2OC(CO)C(O)C2O)c2ncnc(N)c12 (stereo not given)	-11.0	57.8*	-1.4	-2.2	/	26.4*	75.0*	29.7*	39.9*
NC(=O)CSc1nc(-c2ccccc2)nc2ccccc12	-1.4	-9.2	-1.4	-1.4	-4.1	69.6*	/	72.0*	-9.4
Cc1ccc(CC(=O)Nc2c3c(nn2C)CCC3)c(C)c1	-5.0	/	/	/	/	/	/	/	/
CCC1CN2CCc3cc(OC)c(OC)cc3C2CC1CC1NCCc2c1[nH]c1ccc(O)cc21 (stereo not given)	24.5	82.4*	-0.7	-18.7	/	86.9*	87.0*	99.6*	43.2*
CCOc1ccc(S(=O)(=O)Nc2ccc3c(c2)CCCN3C(=O)c2ccccc2)cc1C	-8.0	/	/	/	/	/	/	/	/
COc1ccccc1-c1nnc2ccc(OCCNS(C)(=O)=O)nn12	4.0	/	/	/	/	/	/	/	/
SMILES	SSB-PriA inh	PrP UTR inh	PfHsp40 rescue	Yp Topo-I inh	BJeLR viability	PrPC TRFRET	PrP 5UTR single	PrPC confirm	LD9 tox
CCCCCCCCn1c(NS(=O)(=O)c2ccc(C)cc2)c(S(=O)(=O)c2ccccc2)c2nc3ccccc3nc21	49.8	/	/	/	/	/	/	/	/
C=C1C(=O)O[C@@H]2C[C@@H](C)[C@@H]3C=CC(=O)[C@@]3(C)[C@@H](OC(=O)CC(=O)O[C@H]3[C@@H]4C(=C)C(=O)O[C@@H]4C[C@@H](C)[C@@H]4C=CC(=O)[C@]43C)[C@H]12	-4.4	95.0*	-0.5	4.1	93.6*	97.9*	97.7*	99.2*	99.0*
NC(=O)c1cn(C2OC(CO)C(O)C2O)c2ncnc(N)c12 (stereo not given)	-6.7	88.4*	-2.0	-0.8	91.0*	55.9*	96.6*	58.2*	40.0*
CC1CCC/C=C/C2CC(O)CC2C(O)/C=C/C(=O)O1 (stereo not given)	/	82.9*	4.3	-3.1	35.8	89.2*	87.6*	95.1*	7.2
CCOC(=O)c1c(C)[nH]c(/C(C)=N/O)c1C	/	-5.2	0.8	-14.8	4.0	7.0	/	/	/
c1ccc(-c2nnsc2-c2ccccc2)cc1	-27.3	-5.4	0.1	9.9	-3.3	5.3	/	/	/
Cc1nn2c(N[C@@H](C)c3ccccc3)c3c(nc2c1-c1ccccc1)CCC3	-14.0	/	/	/	/	/	/	/	/
Cn1nnc2c(N3CCc4ccccc43)ncnc21	-2.0	/	/	/	/	/	/	/	/
OCC1OC(n2ccc3c(NO)ncnc32)C(O)C1O (stereo not given)	/	88.9*	0.4	-2.3	/	53.4*	84.7*	44.1*	92.0*
CC1=CC(C)CC(C)OC(=O)CC(c2ccc(O)cc2)NC(=O)C(Cc2c(Br)[nH]c3ccccc23)N(C)C(=O)C(C)NC(=O)C(C)C1 (stereo not given)	9.1	74.4*	6.9	12.3	/	32.1*	95.2*	24.6*	10.7*
O=C(NC1CC(=O)N(C2CC2)C1)C1CCc2nc[nH]c2C1 (stereo not given)	-11.0	/	/	/	/	/	/	/	/
Cn1cnc(S(=O)(=O)N(Cc2ccsc2)C2CC2)c1	1.0	/	/	/	/	/	/	/	/
